SMILES strings stand for the structures. The panel holds about 83,000 compounds, 20% with a hit somewhere; the sample as a whole holds those more often.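 The test compound was applied at a single concentration to cells in 96-well plates for 48 hours, and percent growth was recorded.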 Calls of active or inactive are those of the source. How the source made its calls: active means growth percent below 10; inactive means the rest.

For this assay, the system named is HCT-116 colon. As to the kind of experiment: NCI-60 one-dose screen, 48 h (100 = growth as untreated, 0 = no growth, -100 = all killed). As to conditions: 10 µM unless noted.
Regarding `CCOc1ccccc1NC(=O)N/C(N)=N/c1nc2ccccc2s1`, the growth is -5.6% (active).

For `N#CC1=C(c2cccs2)Nc2c(c(-c3ccccc3)nn2-c2ccccc2)C12C(=O)Nc1ccc(Br)cc12` (stereo not given), the growth was -52.8% (active).

Consider `COc1cc(CNC(=O)C[C@H](C)CCC=C(C)C)ccc1OCc1cn(-c2ccc(Cl)c(Cl)c2)nn1`, for which the growth is 29.8% (inactive).

Consider `CN1C(=O)/C(=C\C(=O)c2cc3ccccc3oc2=O)c2ccccc21`, for which the growth is 52.6% (inactive).

On to `COc1ccc(Nc2nnc(-c3c[nH]c4ccccc34)o2)cc1`, for which the growth was 92.4% (inactive).

Turning to `Cc1ccc(C2CC(c3ccc(NC(=O)Nc4ccccc4)cc3)=NN2c2ccc(S(N)(=O)=O)cc2)cc1` (stereo not given), the growth is -74.4% (active).

Take `Cc1ccc(C(=O)Nc2cc(-n3cnc(F)c3)cc(C(F)(F)F)c2)cc1C#Cc1cnc2cccnn12`: the growth was 19% (inactive).

With `CCCCCCCCc1ccc(C(=O)Nc2ccc(C)c(OP(=O)(O)O)c2)cc1`, the growth was 106% (inactive).

Take `C=CCn1c(O)c(N=Nc2nc(-c3cc4ccccc4oc3=O)cs2)c2ccccc21`: the growth is 39.3% (inactive).

For the compound `FC(F)(F)c1cc2c(Cl)ncnc2n1CCN1CCOCC1`, the growth is 31.7% (inactive).

Turning to `C/C(=N\Nc1ccc(C(=O)O)cc1)c1cnn(-c2cc(=O)[nH]c3ccc(C)cc23)c1C`, the growth was 95.2% (inactive).

As to `CCN1CCN(Cc2ccc(C(=O)Nc3cccc(Nc4ccc5c(OC)cccc5n4)c3)cc2C(F)(F)F)CC1`, the growth is -56.4% (active).

In the case of `Nc1nn2c(-c3cc4cc(Br)ccc4oc3=O)ccnc2c1N=Nc1ccccc1`, the growth was 3.34% (active).

In the case of `Cc1cccc(-c2ccccc2Oc2ccc3nnc(Cl)n3n2)c1`, the growth was 104% (inactive).

`Cc1ccc(/C=C/C(=O)c2ccc(S(=O)(=O)NCCNc3nc(N(C)C)nc(N4CCOCC4)n3)cc2)cc1`: the growth is -21.6% (active).

With `C#CCN(C)CCCOc1ccc(N(C)C(=O)c2cc(C(C)C)c(O)cc2O)cc1Cl`, the growth is 7.57% (active).

Consider `Cc1ccc(C(=O)C[n+]2cccc3c4ccccc4ccc32)cc1`, for which the growth was 11.8% (inactive).

For the compound `COc1ccc(NC(=O)N/N=C/c2c[nH]c3ccccc23)cc1`, the growth is 21.5% (inactive).

Regarding `O=C(CSc1nc2ccccc2c(=O)[nH]1)NNC(=O)c1ccccc1Cl`, the growth was 109% (inactive).

With `CC[C@]12C=CCN3CC[C@]4(C(=C(C(=O)OC)C1)Nc1cc(OC)c([C@@H]5[C@H]6O[C@H]6[C@@]6(CC)CC(C(=O)OC)=C7Nc8cc(O)ccc8[C@@]78CCN5[C@@H]68)cc14)[C@@H]32`, the growth was -72.3% (active).

As for `O=C(Cc1c(-c2ccccc2[N+](=O)[O-])n(-c2ncnc3c2c(-c2ccccc2)c(-c2ccccc2)n3Cc2ccccc2)[nH]c1=O)c1ccc(Cl)c(Cl)c1`, the growth is 13.7% (inactive).

Regarding `COc1ccc2[nH]c(O)c(N=Nc3nc(-c4ccc(Cl)cc4)cs3)c2c1`, the growth is -74.9% (active).

As to `O=C(CSc1nnc(-c2ccc(-c3nc4ccccc4[nH]3)cc2)o1)Nc1ccccc1`, the growth was 50.8% (inactive).

For `CN(C)CCOc1ccc(C(=O)C2[C@H](c3ccc(Cl)cc3)[C@@H](c3ccccc3)NC23C(=O)Nc2ccc(Cl)cc23)cc1` (stereo not given in full), the growth is -91% (active).

Take `COc1cc(/C=C/C(=O)c2cnn(-c3cc(=O)[nH]c4ccc(Cl)cc34)c2C)cc(OC)c1OC`: the growth was -67.6% (active).

Values taken from PubChem BioAssay (NCI).
